This is an account of results in PubChem BioAssay.

Structures are written as SMILES. Calls of active or inactive are those of the source.

Assay [1] is described as follows: small molecules captured by biotinylated probe aFSTL3 – biochemical, small-molecule microarray, fluorescence 635/667, stem cell growth factor project, primary screen (AID 1064).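 Note: measures binding of the biotinylated anti-FSTL3 antibody to printed compounds.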 The following applies: higher = more signal.
The nature of assay [2]: binders from COS7 lysate, DM2A8 probe, primary screen, torsin A project, cell lysate, small-molecule microarray, fluorescence 635/667 (AID 1065). The note with it: higher = more signal, COS7 lysate expressing mutant human TOR1A.
The nature of assay [3]: small molecules captured by biotinylated probe aFGF2 – biochemical, small-molecule microarray, fluorescence 635/667, stem cell growth factor project, primary screen (AID 1067).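 Note: measures binding of biotinylated aFGF2 protein to printed compounds on slides; z-score merges feature fluorescence and signal-to-noise across triplicate slides.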 The note with it: higher = more signal.
The nature of assay [4]: small molecules captured by biotinylated probe aFGF10 – biochemical, small-molecule microarray, fluorescence 635/667, stem cell growth factor project, primary screen (AID 1071).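 Note: score merges 667 nm spot intensity and signal to noise from triplicate slides.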 The following applies: higher = more signal.
For assay [5], the target named is Neurogenic locus notch homolog protein 2 (Homo sapiens) (UniProt Q04721). Put plainly: small molecules binding Notch2 protein – biochemical, small-molecule microarray, 635 nm fluorescence, stem cell growth factors, primary screen (AID 1073). The note with it: higher = more signal.
In assay [6] the target is Pro-neuregulin-1, membrane-bound isoform (Homo sapiens) (UniProt Q02297). Kind of assay: small molecules binding neuregulin-1 protein – biochemical, small-molecule microarray, fluorescence 635/667, psychiatric disease protein project, primary screen (AID 1075).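 Note: score combines 667 nm spot fluorescence with signal to noise.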 The following applies: NRG1 binding, 635 nm fluorescence, higher = more signal.
Assay [7] deals with Neuregulin-1 EGF-like domain. Kind of assay: small molecules binding NRG1 EGF domain – biochemical, small-molecule microarray, 635 nm fluorescence, primary screen (AID 1081).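 Note: binding of the protein to compounds printed on small-molecule microarray slides.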 The note with it: higher = more signal.
A short description of assay [8]: FRG1 expression reporter modulators in myotubes – cell-based, C2C12 myotubes, firefly/Renilla luciferase, luminescence, FRG1 inhibition for FSHD, primary screen (AID 1084). The note with it: FRG1 promoter luciferase, higher = more signal, called active from +8 up or from −8 down.
Assay [9] can be described thus: small molecules captured by biotinylated probe aFST – biochemical, small-molecule microarray, fluorescence 635/667, stem cell growth factor project, primary screen (AID 1086).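 Note: score merges 667 nm fluorescence with signal-to-noise of each printed compound spot.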 The following applies: higher = more signal.
The nature of assay [10]: binders of probe aHhip on microarray, primary screen, stem cell growth factor project, biochemical, small-molecule microarray, fluorescence 635/667 (AID 1087).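 Note: score merges spot fluorescence at 667nm with spot signal to noise ratio.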 The note with it: higher = more signal.

Sequence of Pro-neuregulin-1, membrane-bound isoform (Homo sapiens) (Q02297 whole entry, looked up, the tested form may be a part, canonical isoform): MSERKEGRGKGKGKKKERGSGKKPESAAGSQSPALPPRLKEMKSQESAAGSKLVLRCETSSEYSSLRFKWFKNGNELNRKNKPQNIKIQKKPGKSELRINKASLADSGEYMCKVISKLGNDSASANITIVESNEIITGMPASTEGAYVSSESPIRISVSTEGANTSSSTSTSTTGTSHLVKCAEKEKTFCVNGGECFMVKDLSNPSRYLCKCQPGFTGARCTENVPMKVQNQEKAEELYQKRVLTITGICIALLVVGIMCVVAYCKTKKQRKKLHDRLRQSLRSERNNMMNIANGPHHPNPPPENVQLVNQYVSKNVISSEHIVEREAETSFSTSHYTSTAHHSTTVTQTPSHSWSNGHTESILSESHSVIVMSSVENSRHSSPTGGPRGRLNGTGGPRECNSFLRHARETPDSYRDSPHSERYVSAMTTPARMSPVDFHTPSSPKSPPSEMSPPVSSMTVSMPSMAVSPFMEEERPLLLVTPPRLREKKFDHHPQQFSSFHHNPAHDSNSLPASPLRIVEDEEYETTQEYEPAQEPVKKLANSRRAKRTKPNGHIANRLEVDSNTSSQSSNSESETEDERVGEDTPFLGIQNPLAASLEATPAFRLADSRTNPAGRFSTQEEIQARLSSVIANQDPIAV
Sequence of Neurogenic locus notch homolog protein 2 (Homo sapiens) (Q04721 whole entry, looked up, canonical isoform): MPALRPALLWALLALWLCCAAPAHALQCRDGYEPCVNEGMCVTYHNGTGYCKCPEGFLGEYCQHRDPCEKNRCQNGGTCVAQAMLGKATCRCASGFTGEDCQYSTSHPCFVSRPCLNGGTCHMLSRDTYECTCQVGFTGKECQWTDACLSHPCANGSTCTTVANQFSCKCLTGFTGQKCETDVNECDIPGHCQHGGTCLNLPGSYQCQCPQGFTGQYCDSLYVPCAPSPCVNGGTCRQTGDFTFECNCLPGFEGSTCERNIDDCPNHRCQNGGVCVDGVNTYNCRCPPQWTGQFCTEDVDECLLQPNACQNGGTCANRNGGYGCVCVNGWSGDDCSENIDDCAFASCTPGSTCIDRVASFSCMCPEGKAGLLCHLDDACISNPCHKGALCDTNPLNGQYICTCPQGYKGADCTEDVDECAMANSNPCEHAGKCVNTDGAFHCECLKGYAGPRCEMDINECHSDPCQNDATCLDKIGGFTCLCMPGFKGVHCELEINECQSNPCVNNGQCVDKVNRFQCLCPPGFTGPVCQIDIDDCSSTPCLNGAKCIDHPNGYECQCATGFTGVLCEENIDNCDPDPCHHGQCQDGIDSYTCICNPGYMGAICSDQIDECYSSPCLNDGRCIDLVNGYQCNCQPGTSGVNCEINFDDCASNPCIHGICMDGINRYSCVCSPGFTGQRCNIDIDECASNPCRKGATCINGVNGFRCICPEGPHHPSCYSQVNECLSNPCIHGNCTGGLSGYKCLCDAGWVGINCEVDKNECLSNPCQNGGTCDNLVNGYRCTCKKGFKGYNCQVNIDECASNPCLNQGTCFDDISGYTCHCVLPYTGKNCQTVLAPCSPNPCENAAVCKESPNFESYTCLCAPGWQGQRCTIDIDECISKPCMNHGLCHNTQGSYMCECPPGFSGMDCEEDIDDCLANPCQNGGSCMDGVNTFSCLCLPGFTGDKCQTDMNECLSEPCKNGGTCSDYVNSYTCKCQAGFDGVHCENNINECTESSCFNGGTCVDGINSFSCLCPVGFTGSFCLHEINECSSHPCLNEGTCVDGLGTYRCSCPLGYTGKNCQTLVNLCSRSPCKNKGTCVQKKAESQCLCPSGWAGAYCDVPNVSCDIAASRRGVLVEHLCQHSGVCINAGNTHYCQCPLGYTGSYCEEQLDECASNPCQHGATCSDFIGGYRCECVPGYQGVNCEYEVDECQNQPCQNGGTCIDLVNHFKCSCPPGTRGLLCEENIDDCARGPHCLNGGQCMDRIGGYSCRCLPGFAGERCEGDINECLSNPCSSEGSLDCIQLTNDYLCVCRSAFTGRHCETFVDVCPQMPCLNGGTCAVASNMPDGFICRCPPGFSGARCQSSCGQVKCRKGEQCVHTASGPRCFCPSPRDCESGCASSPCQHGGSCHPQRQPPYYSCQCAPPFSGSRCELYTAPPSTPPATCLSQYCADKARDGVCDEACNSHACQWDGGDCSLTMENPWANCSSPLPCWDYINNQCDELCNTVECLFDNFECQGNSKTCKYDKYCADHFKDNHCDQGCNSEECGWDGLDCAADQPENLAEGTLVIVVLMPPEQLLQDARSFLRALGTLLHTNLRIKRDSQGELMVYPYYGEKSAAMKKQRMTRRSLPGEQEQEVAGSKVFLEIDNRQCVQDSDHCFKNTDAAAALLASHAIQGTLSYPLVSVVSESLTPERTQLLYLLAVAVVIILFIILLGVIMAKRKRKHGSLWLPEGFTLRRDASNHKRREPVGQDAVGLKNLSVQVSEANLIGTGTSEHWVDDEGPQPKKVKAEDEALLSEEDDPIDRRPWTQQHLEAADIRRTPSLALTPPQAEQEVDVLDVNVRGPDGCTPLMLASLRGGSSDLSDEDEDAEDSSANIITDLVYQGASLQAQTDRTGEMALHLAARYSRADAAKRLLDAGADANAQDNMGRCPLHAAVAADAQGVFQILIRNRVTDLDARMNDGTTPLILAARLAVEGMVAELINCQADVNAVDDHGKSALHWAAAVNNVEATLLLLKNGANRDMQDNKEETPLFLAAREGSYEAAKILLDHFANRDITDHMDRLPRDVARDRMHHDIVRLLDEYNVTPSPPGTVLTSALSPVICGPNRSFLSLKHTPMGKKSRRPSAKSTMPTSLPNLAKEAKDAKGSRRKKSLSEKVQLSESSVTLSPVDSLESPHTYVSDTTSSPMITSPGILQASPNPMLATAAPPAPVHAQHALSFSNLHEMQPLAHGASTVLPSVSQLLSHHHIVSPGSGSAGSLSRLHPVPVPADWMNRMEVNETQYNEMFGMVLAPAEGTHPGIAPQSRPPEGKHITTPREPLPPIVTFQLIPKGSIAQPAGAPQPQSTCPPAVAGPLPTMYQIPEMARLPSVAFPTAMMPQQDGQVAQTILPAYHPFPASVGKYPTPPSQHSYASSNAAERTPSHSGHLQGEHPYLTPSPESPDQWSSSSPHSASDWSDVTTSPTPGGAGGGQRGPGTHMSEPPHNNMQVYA

Consider `COC(=O)CC1OC1[C@H](C)[C@@H](OC)C(C)C` (stereo not given in full), for which the composite z-score was -0.243 in assay [1]; -0.0917 in [2]; -0.201 in assay [3]; 0.123 in assay [4]; -0.624 in [5]; -0.407 in assay [6]. In addition, the composite z-score in [7] was -0.102; in assay [9] it was 0.0068; in assay [10] it was -0.316. In assay [8], the z-score was 1.24 (inactive).
Consider `CC(C)=C1C(=O)C(c2ccccc2)=C2CN3C(=O)N(CCc4ccccc4)C(=O)[C@]3(Cc3ccc(F)cc3)[C@H]21`, for which the composite z-score is 0.565 in assay [1]; -0.65 in [2]; 0.0547 in [3]; -0.247 in assay [4]; -1.09 in assay [5]; 1.3 in assay [6]. Besides, the composite z-score in [7] came out at 0.134; in [9], 0.841; in assay [10] it was 0.0722. The z-score in assay [8] is -0.0896 (inactive).
With `CCOC(=O)CCN1C(=O)[C@H]2[C@H]3[C@H](O)C=CC(=O)[C@@H]3CC[C@H]2C1=O`, the composite z-score in [1] is -0.619; in assay [2] it was 0.153; in assay [3] it was -0.108; in assay [4], 0.408; in assay [5], 0.25; in assay [6] it was 0.262. Further, the values for the composite z-score in [7], in [9] and in assay [10] were -0.0122, -0.0371 and -0.374, respectively. For the same compound, the z-score in assay [8] was -0.451 (inactive).
Consider `O=C1[C@H]2[C@H]3[C@H](O)[C@H](O)CC(=NOC[C@@H](O)COCc4ccco4)[C@H]3CC[C@H]2C(=O)N1c1cccc(Oc2ccccc2)c1`, for which the composite z-score is -0.0639 in [1]; 1.55 in assay [2]; -0.187 in assay [3]; -0.0105 in assay [4]; -1.31 in assay [5]; 0.141 in assay [6]. Also, the figures for the composite z-score in [7], in [9] and in assay [10] were 0.603, -0.266 and -0.16, respectively. Further, the z-score in [8] is -0.425 (inactive).
In the case of `CC(CCN1CCCCc2nc(C)c(C)cc21)=NOC(C)CN1CCCCc2nc(C)c(C)cc21` (stereo not given), the composite z-score in assay [1] is -0.275; in assay [2], 1.93; in [3], -0.15; in assay [4], 0.682; in assay [5] it was 1.48; in assay [6], 0.963. The composite z-score in [7] is 1.28; in [9], 0.907; in [10], 0.0174. Further, the z-score in [8] was 0.748 (inactive).
Turning to `COc1cccc([C@H]2Oc3ccc(OC)cc3C(=NO[C@H](C)c3cn([C@@H]4COC[C@H]4O)nn3)[C@@H]2O)c1`, the composite z-score in assay [1] was -0.183; in assay [2] it was 0.044; in assay [3] it was -0.0867; in [4], -0.246; in assay [5], -0.315; in [6], 0.0671. Also, the composite z-score is -0.168 in [7], -0.324 in assay [9] and -0.305 in [10]. The z-score in assay [8] is 0.253 (inactive).
`COc1ccc(OC[C@H]2Cc3c(-c4ccccc4)nc4c(c3CO2)CN(CCOc2ccccc2)CC4)cc1`: the composite z-score in assay [1] was -0.133; in [2], 0.228; in assay [3], -0.172; in assay [4], 0.79; in assay [5] it was 1.16; in assay [6], 0.679. Besides, the composite z-score in assay [7] was 1.11; in assay [9], 0.491; in assay [10], -0.0618. Moreover, the z-score in assay [8] is 0.114 (inactive).
Turning to `CO[C@@H]1COC(=O)CC=C[C@@H](C)[C@@H]2C=C[C@@H](O)[C@@H](COC(=O)CC=C[C@H]1C)O2`, the composite z-score in assay [1] is -0.42; in [2] it was 1.08; in assay [3], -0.0861; in [4], -0.251; in assay [5], -0.716; in [6], -0.688. Besides, the composite z-score in assay [7] was -0.523; in assay [9], -0.176; in [10], -0.16. The z-score in assay [8] is -0.969 (inactive).
Turning to `CC(C)(C)OC(=O)CC[C@]1(C(=O)NCc2ccccc2)N=C(c2ccc(OCCCO)cc2)O[C@H]1c1ccccc1`, the composite z-score is 0.0895 in assay [1]; 0.8 in assay [2]; -0.0036 in assay [3]; 1 in assay [4]; 0.979 in assay [5]; 1.94 in assay [6]. Moreover, the composite z-score in [7] was 1.23; in [9] it was 1.04; in assay [10], -0.0645. In addition, in [8], the z-score is -2.08 (inactive).
With `CN1C(=O)C2C=CC(C(O)C(c3ccccc3)c3ccccc3)N(NC(=O)OC(C)(C)C)C2C1=O` (stereo not given), the composite z-score in assay [1] came out at 1.16; in assay [2] it was 0.868; in assay [3] it was 0.448; in assay [4] it was 1.09; in assay [5] it was 1.73; in assay [6], 1.99. For the same compound, the composite z-score is 1.22 in assay [7], 1.79 in [9] and -0.116 in assay [10]. Also, the z-score in assay [8] was 0.745 (inactive).
Take `CCOC(=O)CCN1C(=O)[C@H]2[C@H]3[C@H](O)[C@H](O)CC(=NOC[C@@H](O)COCc4ccco4)[C@@H]3CC[C@H]2C1=O`: the composite z-score in [1] was 0.545; in assay [2] it was 0.457; in assay [3] it was 0.0166; in assay [4], 0.484; in assay [5], -0.328; in [6] it was -0.21. In addition, the composite z-score in assay [7] is 0.486; in assay [9], 0.356; in assay [10], -0.134. Moreover, in [8], the z-score is -0.124 (inactive).
Consider `C[C@H]1CC[C@@H](C(=O)O)N[C@@H]1c1ccc(C#CCN(C)C)cc1`, for which the composite z-score in assay [1] was -0.326; in assay [2] it was 0.451; in [3], -0.0943; in assay [4], 0.185; in [5] it was 0.608; in [6], 0.115. In addition, the values for the composite z-score in [7], in assay [9] and in [10] were 0.0934, 0.629 and -0.119, respectively. Moreover, in assay [8], the z-score was -0.794 (inactive).
In the case of `CC(=O)OC[C@H]1O[C@H](CC=NOC[C@@H](C)[C@H](OCc2ccccc2)C(C)C)C=C[C@@H]1OC(C)=O`, the composite z-score in assay [1] was -0.0055; in assay [2], -0.141; in assay [3] it was -0.087; in assay [4] it was 0.0055; in assay [5], -0.0224; in [6] it was -0.254. In addition, the figures for the composite z-score in assay [7], in assay [9] and in [10] were -0.712, -0.341 and -0.0645, respectively. In addition, in [8], the z-score was 0.183 (inactive).
